# Assay results as given in PubChem BioAssay AID2685 (National Center for Advancing Translational Sciences (NCATS), 2010).
# In all, about 320,000 compounds went through this assay and about 2,100 (0.66%) were called active. About 53% were inconclusive and are not listed. Calls follow the shape of the dose curve; as a rule, active = well fitted inhibition curve with a large enough effect in the signal ratio, with a control signal flat (not every such curve was filed as active); inconclusive = small, poorly fitted or top-dose-only effect, or effect the other way, or a change in a side signal; inactive = flat fitted curve, though single readings scatter; the % refers to the signal ratio. The entries come from a sample that favours actives as a whole.
# Test: qHTS Assay for Lipid Storage Modulators in Drosophila S3 Cells;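 as to cell number change: cells counted by Cell Tracker Red CMTPX staining in the red channel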; as to lipid storage change, negative = inhibition: % is scaled to controls: 0 for no effect and ±100 for the full control effect
# Conditions: BODIPY lipid droplet fluorescence, 18-24 h, cells fed with added oleic acid; cell number change: measured here: cell count max response; series mostly up to 46.1 µM; lipid storage change, negative = inhibition: at the top concentration
# Method in brief: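 Laser-scanning cytometry quantifies lipid droplet accumulation (500–530 nm total intensity; droplet/cell object ratio) in oleic acid-fed (400 uM added) Drosophila S3 cells treated with a concentration series. 20 uM Triacsin C defined 100% inhibition.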
# Potency is read from the fitted curve at half-maximal effect.
SMILES,"lipid storage change, negative = inhibition",cell number change,outcome,Potency
O=C1CCCc2ccccc2N1Cc1ccc(Cl)cc1,-16.9% (inactive),-1.32%,–,–
CC(CCc1ccccc1)NC(=O)CN1CCN(c2ccc(O)cc2)CC1 (centres undefined),-11.9% (inactive),0.962%,–,–
O=C(O)c1nn(CC(=O)N2CCN(c3ncc(C(F)(F)F)cc3Cl)CC2)c(=O)c2ccccc12,–,-1.8%,–,0.82 µM (active)
Nc1cc(N)nc(SCCN2CCCCC2)n1,–,3.17%,–,0.0184 µM (active)
CC(=O)Nc1ccc(Nc2nc(C)cc(C)n2)cc1,-1.44% (inactive),7.77%,–,–
COc1ccc(NC(=O)Cc2ccccc2)cc1,6.27% (inactive),-1.56%,–,–
NS(=O)(=O)c1ccc(N=Nc2c(O)c(C(=O)O)cc3ccccc23)cc1,–,-8.07%,inactive,–
COc1ccc(OC)c(NC(=O)NCCc2cccc(Cl)c2)c1,12.6% (inactive),4.18%,–,–
COc1ccc(NS(=O)(=O)c2ccc3oc(=S)[nH]c3c2)cc1,-21.1% (inactive),5.85%,–,–
O=C(Cc1ccc(S(=O)(=O)N2CCOCC2)s1)Nc1ccc2c(c1)CCC2,-2.06% (inactive),-23.1%,–,–
CCN(c1ccccc1)S(=O)(=O)c1cc(C(=O)O)ccc1C,14.4% (inactive),-3.04%,–,–
Cc1nc2ccc(NS(=O)(=O)c3ccc(F)cc3F)cc2s1,–,-1.41%,–,13 µM (active)
CCOc1ccc2oc(C(=O)OCC(=O)NC3CCCCC3)c(C)c2c1,–,-21.4%,inactive,–
CCCOc1ccccc1C(=O)N(Cc1ccco1)C1CCS(=O)(=O)C1 (centres undefined),-5.58% (inactive),-17.8%,–,–
COC(=O)c1ccccc1NC(=O)CNc1ccc(F)c(S(=O)(=O)N2CCOCC2)c1,–,0.245%,–,3.26 µM (active)
CC(=Nc1ccc(O)cc1)c1sc2ccccc2c1O,4.99% (inactive),0.835%,–,–
CN1C(=S)SC(N(O)C(=O)Nc2ccc(Cl)c(Cl)c2)C1(C)C (centres undefined),-7.63% (inactive),-15%,–,–
Cc1ccc(N2C(=O)C3C(C2=O)N2CCCN2C3c2ccccc2)cc1C (centres undefined),-5.4% (inactive),7.85%,–,–
COc1ccc(/C=N/OCC(=O)N2CC3(C)CC2CC(C)(C)C3)cc1 (centres undefined),0.198% (inactive),10.1%,–,–
Cc1ccc(S(=O)(=O)Nc2ccc3nc(N)sc3c2)cc1,16.5% (inactive),-27.3%,–,–
Fc1ccc(F)c(CN2CCN(c3ncccn3)CC2)c1,16.3% (inactive),-0.405%,–,–
CC(C)(C)c1cc(OS(C)(=O)=O)ccc1O,–,-0.646%,inactive,–
O=C(O)c1ccc(/C=N/Nc2ncc(C(F)(F)F)cc2Cl)cc1,-8.43% (inactive),0.452%,–,–

SMILES,"lipid storage change, negative = inhibition",cell number change,outcome,Potency
COCCNC(=O)C(OC(=O)c1cc2oc(C)cc2n1C)C(C)C (centres undefined),-24.2% (inactive),9.13%,–,–
COC(=O)c1ccc(COc2ccccc2/C=N/NS(=O)(=O)c2ccccc2)cc1,-8.74% (inactive),-14.9%,–,–
Cc1cc(N2CCOCC2)nc2cc(O)ccc12,4.23% (inactive),-2.46%,–,–
Cc1ccc2nc(SCC(=O)Nc3cccc(F)c3)nc(=O)n2c1,–,1.08%,–,4.11 µM (active)
NC(=O)CCCc1nc(-c2ccccc2Cl)no1,-1.99% (inactive),-20.4%,–,–
O=C(CS(=O)(=O)c1ccccc1)N1CCCCCC1,–,–,–,14.6 µM (active)
CCOC(=O)C1CCN(CC(O)COCc2ccc(Cl)cc2)CC1 (centres undefined),–,16.5%,–,18.4 µM (active)
CCN(CC)CCCNC(=O)CSc1nc(-c2ccc(F)cc2)cc(C(F)(F)F)n1,0.643% (inactive),4.94%,–,–
CC1=CN2C(=N)/C(=C/c3ccc([N+](=O)[O-])o3)C(=O)N=C2S1,–,-16.4%,–,14.6 µM (active)
c1ccc(CCCN2CCOCC2)cc1,15.4% (inactive),11.8%,–,–
CCc1ccc(NC(=O)CN(N=Nc2nonc2C)c2nonc2C)cc1,–,–,inactive,–
Cc1cc(C(=O)Nc2ccccc2C(=O)O)ccc1NC(=O)COc1cccc([N+](=O)[O-])c1,12.2% (inactive),6.05%,–,–
O=S(=O)(Nc1ccc(Cc2ccncc2)cc1)c1ccc(Cl)cc1,5.23% (inactive),4.35%,–,–
COc1cccc(NC(=O)Cn2nnc(C(=O)Nc3ccccc3)c2N)c1,6.84% (inactive),-18.5%,–,–
COc1ccc(C2C(C#N)=C(N)OC3=C2C(=O)CC(C)(C)C3)cc1Cn1nc(C)c([N+](=O)[O-])c1C (centres undefined),9.69% (inactive),4.05%,–,–
CCOC(=O)Cc1csc(N/N=C/c2ccc(C(F)(F)F)cc2)n1,-8.86% (inactive),-3.51%,–,–
COc1ccc(-c2nc(CS(=O)CC(=O)NC3CCCCCC3)c(C)o2)cc1 (centres undefined),–,–,inactive,–
COc1ccc(NC(=O)c2ccc(C)cc2)c[n+]1[O-],1.42% (inactive),9.2%,–,–
Cc1n[nH]c(C)c1C(=O)CC1(O)C(=O)N(CCc2ccccc2)c2ccc(Br)cc21 (centres undefined),10.4% (inactive),12.8%,–,–
O=C(CCCc1nc2ccccc2s1)N1CCN(c2ccccc2F)CC1,2.32% (inactive),22.1%,–,–
CN=C1S/C(=C\c2c(OC)cc(OC)cc2OC)C(=O)N1C,–,-1.21%,–,0.58 µM (active)
CC(C)c1ccc(S(=O)(=O)N2CCN(C(=O)C3CC3C)CC2)cc1 (centres undefined),9.88% [at 0.0737 µM] (inactive),13.5%,–,–
CC(C)CNC(=O)c1ccc(Cl)c(Cl)c1,11.7% (inactive),-14.4%,–,–
